According to the supplement of paper PMC6124720:
Structures can show the parent of a compound that is named as a salt. A number with no mark means an inactive call.

Test system: Pseudogymnoascus destructans 20631-21
Assay: growth activity index (DuctApe, 0 = no growth, 9 = maximal growth) (index 0-9); higher = more fungal growth (less inhibition), active = 0 or less; extreme values may be limits of the assay
Conditions: temperature: 13 °C, YPD
[1] = concentration level (1-4, increasing; Biolog proprietary): 1
[2] = concentration level (1-4, increasing; Biolog proprietary): 2
[3] = concentration level (1-4, increasing; Biolog proprietary): 3
[4] = concentration level (1-4, increasing; Biolog proprietary): 4
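Note: biolog Phenotype Microarray plates PM21–25, OD595 followed daily over 11 days, growth curves converted to index, mean of two independent experiments.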

Row | Compound | growth activity index [1] | growth activity index [2] | growth activity index [3] | growth activity index [4]
1 | Nc1[nH]c(=O)ncc1F [5-Fluorocytosine] (Biolog plate: PM25) | 5 | 4 | 4.33 | 4
2 | O=C(O)CN(CCOCCOCCN(CC(=O)O)CC(=O)O)CC(=O)O (Biolog plate: PM24) | 4.33 | 4.33 | 4 | 4
3 | N=C(N)c1ccc(OCCCCCOc2ccc(C(=N)N)cc2)cc1 [Pentamidine Isethionate] (Biolog plate: PM24) | 0.333 | 5.33 | 8 | 8
4 | On1ccccc1=S [1-Hydroxypyridine-2-thione (pyrithione)] (Biolog plate: PM21) | 5.25 | 4 | 4.25 | 2.25
5 | [Cl][Mn][Cl] [Manganese chloride] (Biolog plate: PM21) | 4 | 5.25 | 4.5 | 4.5
6 | O=P(O)(O)OP(=O)(O)O [Sodium pyrophosphate] (Biolog plate: PM24) | 5.67 | 4.67 | 4.67 | 4
7 | O=c1[nH]c(=O)n([C@H]2C[C@H](O)[C@@H](CO)O2)cc1F [Fluorodeoxyuridine] (Biolog plate: PM25) | 4.67 | 3.67 | 4.33 | 3
8 | O=S(O)(O)=S [Sodium Thiosulfate] (Biolog plate: PM23) | 5 | 4.33 | 1.67 | 0 (active)
9 | O=c1cn[nH]c(=O)[nH]1 [6-Azauracil] (Biolog plate: PM24) | 4.67 | 4 | 4.67 | 2.67
10 | NC(CO)C(=O)NO (racemic) [DL-Serine hydroxamate] (Biolog plate: PM22) | 4.33 | 4 | 0 (active) | 0 (active)
11 | O.O=S(=O)([O-])[O-].O=S(=O)([O-])[O-].O=S(=O)([O-])[O-].[Al+3].[Al+3] [Aluminum sulfate] (Biolog plate: PM24) | 2 | 4 | 6 | 7
12 | Nc1c2ccccc2nc2ccccc12 [9-Aminoacridine] (Biolog plate: PM24) | 5 | 5.33 | 7 | 9
13 | c1ccc(-c2nn(-c3ccccc3)[n+](-c3cccc4ccccc34)n2)cc1 [Tetrazolium violet] (Biolog plate: PM25) | 4.33 | 3 | 0 (active) | 2
14 | O=c1[nH]cc(F)c(=O)[nH]1 [5-Fluorouracil] (Biolog plate: PM25) | 4.67 | 5 | 5.33 | 6
15 | N=C(N)c1ccccc1 [Benzamidine] (Biolog plate: PM22) | 4 | 0 (active) | 0 (active) | 0 (active)
16 | O=C(O)/C=C/C(=O)O [Fumaric acid] (Biolog plate: PM25) | 4.33 | 4 | 4 | 4
17 | NC(N)=S [Thiourea] (Biolog plate: PM21) | 2 | 0 (active) | 0 (active) | 0 (active)
18 | O=C(O)CCC(=O)O [Succinic acid] (Biolog plate: PM25) | 3.33 | 3.33 | 3.67 | 3
19 | CCCCCCCCCCCC[N+](C)(C)CCOc1ccccc1 [Domiphen bromide] (Biolog plate: PM21) | 4 | 2 | 0 (active) | 0 (active)
20 | NCC(=O)NO [Glycine hydroxamate] (Biolog plate: PM22) | 5 | 3.67 | 2 | 0 (active)
21 | C=C(CC[C@]12O[C@H](C(=O)O)[C@@](O)(C(=O)O)[C@](C(=O)O)(O1)[C@H](OC(=O)/C=C/[C@@H](C)C[C@@H](C)CC)[C@H]2O)[C@@H](OC(C)=O)[C@H](C)Cc1ccccc1 [Zaragozic acid A] (Biolog plate: PM24) | 5.67 | 5.33 | 0.667 | 0 (active)
22 | c1ccc(-c2ccccn2)nc1 [2,2`-Dipyridyl] (Biolog plate: PM21) | 5 | 5 | 5.25 | 5.25

Row | Compound | growth activity index [1] | growth activity index [2] | growth activity index [3] | growth activity index [4]
23 | O=NO [Sodium Nitrite] (Biolog plate: PM23) | 4.33 | 2.67 | 1 | 1.33
24 | CN[C@@H]1[C@@H](O[C@H]2O[C@H](CO)[C@@H](N)[C@H](O)[C@H]2O)OC2C[C@@H](N)[C@@H](O[C@H]3[C@H](O)[C@@H](O)[C@H](N)C[C@@H]3N)OC2[C@@H]1O (some centres not stated) [Apramycin] (Biolog plate: PM24) | 5 | 4.33 | 7.67 | 4.33
25 | OCC1OC(O)CC(O)C1O [2-Deoxy-D-glucose] (Biolog plate: PM23) | 4.67 | 5 | 5 | 4.33
26 | CCCCCCCCCCCC[N+](C)(C)C [Dodecyltrimethyl ammonium bromide] (Biolog plate: PM21) | 4.25 | 0 (active) | 0 (active) | 1
27 | CC(CN1c2ccccc2Sc2ccccc21)N(C)C (configuration not stated) [Promethazine] (Biolog plate: PM21) | 4.75 | 0 (active) | 1 | 6
28 | O=C(O)CN(CC(=O)O)c1ccccc1OCCOc1ccccc1N(CC(=O)O)CC(=O)O (Biolog plate: PM22) | 4.67 | 1.67 | 1.33 | 0.667
29 | O=C([O-])c1ccccc1.[Na+] [Sodium Benzoate] (Biolog plate: PM24) | 4 | 5 | 4.67 | 4.67
30 | OB(O)O [Boric acid] (Biolog plate: PM22) | 5.33 | 0.333 | 0 (active) | 0 (active)
31 | CN(C)[C@@H]1C(O)=C(C(N)=O)C(=O)[C@@]2(O)C(O)=C3C(=O)c4c(O)ccc(Cl)c4[C@@](C)(O)[C@H]3C[C@@H]12 [Chlortetracycline] (Biolog plate: PM24) | 5.67 | 4.33 | 6 | 7
32 | NC[C@@H]1O[C@H](O[C@H]2[C@@H](O)[C@H](O[C@@H]3[C@@H](O)[C@H](N)C[C@H](N)[C@H]3O[C@H]3O[C@H](CN)[C@@H](O)[C@H](O)[C@H]3N)O[C@@H]2CO)[C@H](N)[C@@H](O)[C@@H]1O [Neomycin] (Biolog plate: PM21) | 5.25 | 5 | 2.5 | 1.25
33 | [Cl-].[Li+] [Lithium chloride] (Biolog plate: PM22) | 0 (active) | 0 (active) | 0 (active) | 0 (active)
34 | [Cl][Cu][Cl] [Cupric chloride] (Biolog plate: PM23) | 4.33 | 5.33 | 6 | 6
35 | C[C@@H]1[C@H](O)[C@@H](C)/C=C/C=C/C=C/C=C/C=C/C=C/C=C/[C@H](O[C@@H]2O[C@H](C)[C@@H](O)[C@H](N)[C@@H]2O)C[C@@H]2O[C@](O)(C[C@@H](O)C[C@@H](O)[C@H](O)CC[C@@H](O)C[C@@H](O)CC(=O)O[C@H]1C)C[C@H](O)[C@H]2C(=O)O [Amphotericin B] (Biolog plate: PM24) | 0 (active) | 1.33 | 0 (active) | 0 (active)
36 | O=C(O)CC(O)C(=O)O (configuration not stated) [Malic acid] (Biolog plate: PM25) | 4 | 5 | 2.67 | 1.33
37 | N[C@H](CO)C(=O)O [D-Serine] (Biolog plate: PM22) | 5 | 4.67 | 4 | 4
38 | O=C([O-])CC(O)(CC(=O)[O-])C(=O)[O-].[Na+].[Na+].[Na+] [Citric acid Trisodium Salt] (Biolog plate: PM25) | 4 | 4.67 | 4 | 5.67
39 | O=C(O)CN(CCN(CC(=O)O)CC(=O)O)CC(=O)O (Biolog plate: PM21) | 5 | 5 | 5 | 5
40 | NNC(=O)c1ccncc1 [Isoniazid] (Biolog plate: PM24) | 5 | 5 | 4 | 0.333
41 | NCC(=O)O [Glycine hydrochloride] (Biolog plate: PM23) | 5 | 4 | 2 | 2
42 | NC[C@H]1O[C@H](O[C@H]2[C@H](O)[C@@H](O[C@H]3O[C@H](CO)[C@@H](O)[C@H](N)[C@H]3O)[C@H](N)C[C@@H]2N)[C@H](N)C[C@@H]1O [Tobramycin] (Biolog plate: PM25) | 5 | 5 | 5 | 1
43 | O.O.O.O.O.O.[Cl-].[Cl-].[Mg+2] [Magnesium chloride] (Biolog plate: PM21) | 4 | 4 | 4 | 2.25
